The whole screen tested about 410,000 compounds, of which about 5,100 (1.2%) were called active. About 8% were inconclusive and are not listed. The list comes from a sample in which actives are over-represented; it also holds similar structures and randomly drawn compounds. A call without a number means that no potency is given here. A number with no mark means an inactive call. The call rests on the fitted dose curve; tested in HEK293T cells.
Potency means the concentration at half of the fitted maximal effect.

This experiment in a line: High Throughput Screening for Foot and Mouth Disease Virus Antivirals. Further: read-out not given here; nearly all actives have a fitted effect of over 45% in size. To be noted: FMDV antiviral cell-based qHTS; series mostly up to 57.9 µM.
As to `Cn1c(=O)c2c(nc(SCC(=O)Nc3ccc(F)cc3)n2Cc2ccccc2)n(C)c1=O`, the Potency entry was “inactive”.
In the case of `C=CCN1CCN(C(=O)CCCc2ccccc2)CC1`, the Potency was 14.1 µM (active).
With `CC1CCCCC1NC(=O)c1cc(=O)[nH]c2ccccc12` (centres undefined), the Potency entry was “inactive”.
As to `O=C(Nc1cccc(F)c1)N1CC[C@@]2(CCCN(C(=O)Oc3ccccc3)C2)C1`, the Potency result was “inactive”.
Take `O=C(c1ccco1)N(Cc1nc2ccccc2c(=O)[nH]1)C1CCCC1`: the Potency result was “inactive”.
As to `CC1CCN(S(=O)(=O)c2ccc3c(ccn3CCC(=O)NCc3ccc(N(C)C)cc3)c2)CC1`, the Potency result is “inactive”.
With `Cc1cc(C)cc(NS(=O)(=O)c2cc3c(cc2C)NC(=O)CO3)c1`, the Potency result is “inactive”.
On the same count and under the same terms, the value for `COc1ccc(S(=O)(=O)NCC(c2ccc(N(C)C)cc2)N2CCCC2)cc1` (centres undefined) was “inactive”.
Regarding `CCOc1cccc(=NC2CCCCC2)c2c(C)[nH]c(C)c12`, the Potency was 28.2 µM (active).
For the compound `Cc1ccccc1C(CC(=O)c1cccs1)C(C#N)C#N` (centres undefined), the Potency is 11.2 µM (active).
Consider `O=C(CN1C(=O)c2ccccc2S1(=O)=O)N1CCc2ccccc21`, for which the Potency was 0.794 µM (active).
On the same count and under the same terms, the value for `N[C@H](C(=O)O)c1ccc(C(=O)O)c(O)c1` was “inactive”.
The same measure, in the same setting: for `COc1ccc(-n2c(CNC(=O)c3cc(C(F)(F)F)ccc3Cl)nnc2SC)cc1` the value was “inactive”; for `COC(=O)CCNc1ccc2c(c1)OCCO2`, 11.2 µM (active); for `O=C(COc1ccc(S(=O)(=O)N2CCCC2)cc1[N+](=O)[O-])N1CCCCC1`, “inactive”.
Regarding `COCc1c(C(=O)NC2CCCCC2)cnn1-c1nccc(-c2ccccc2OC)n1`, the Potency entry was “inactive”.
For `CC1CC(C)CN(C/C=C/c2ccccc2[N+](=O)[O-])C1` (centres undefined), the Potency entry is “inactive”.
In the case of `CCc1ccccc1OCCSc1nc(-c2cccs2)nc2cc(=O)[nH]n12`, the Potency result was “inactive”.
As to `OC[C@@H]1CN(Cc2ccc(-c3ccccc3)cc2)C[C@H](n2cnc3c(NC4CCCC4)ncnc32)O1`, the Potency was 15.8 µM (active).
On the same count and under the same terms, the value for `N#C/C=C/N1CCN(Cc2ccc3c(c2)OCO3)CC1` was “inactive”; that for `O=C(c1csnn1)N1CCC2(CC1)CN(c1ncccn1)C2` was “inactive”.
Take `COc1cc(=O)n2c(c1C(=O)NCc1ccco1)CCN(Cc1ccccc1)CC2`: the Potency result was “inactive”.
Take `Cc1cnc(C(=O)N2CCOc3ccc(CN4CCCC(C(=O)c5cccnc5)C4)cc3C2)[nH]1` (centres undefined): the Potency entry was “inactive”.
Still for that read-out and setting: the value for `O=C(CSc1nc2cc3c(cc2c(=O)n1CCC1=CCCCC1)OCO3)NCc1ccco1` was “inactive”; that for `Clc1ccc([C@@H]2C[C@H]3CC[C@@H]2N3)cn1` was “inactive”; that for `Cc1ccc(Cn2cc(CCC(=O)NCc3ccc(OC(C)C)cc3)c3ccccc32)cc1` was “inactive”.
In the case of `C#Cc1cc(N2CCN(C(=O)c3ccoc3)CC2)n2nc(-c3cccc(Cl)c3)cc2n1`, the Potency is 11.2 µM (active).
Consider `CCCCC/C=C\C/C=C\C/C=C\C/C=C\CCCCCC(=O)NCCO`, for which the activity change, negative = inhibition was -8.95% [at 6.7 µM].
`Cc1cc(C)c2oc(C(=O)Nc3ccc(S(=O)(=O)N4CCCCCC4)cc3)cc(=O)c2c1`: the Potency entry is “inactive”.
Regarding `COc1ccc(-c2[nH]c3c(c2-c2c(-n4cccc4)n(C)c(=O)n(C)c2=O)c(=O)n(C)c(=O)n3C)cc1`, the Potency result was “inactive”.
Consider `CC(C)[C@@H]1NC(=O)[C@H](Cc2ccccc2)NC(=O)[C@@H](CC(=O)O)NC(=O)CNC(=O)[C@H](CCCNC(=N)N)NC1=O`, for which the Potency entry is “inactive”.
`CC1(C(=O)O)CCN1C(=O)/C=C/c1ccccc1` (centres undefined): the Potency entry was “inactive”.
As for `CCn1c(CSc2nc(C)cc(C)n2)nnc1SCC(N)=O`, the Potency result was “inactive”.
The same measure, in the same setting: for `CCN1/C(=C\c2ccc3ccccc3[n+]2CC)Sc2cc(C)ccc21` the value was 35.5 µM (active); for `Cc1c(C(=O)NCC2CCCN(C)C2)cnn1-c1nccc(-c2ccco2)n1` (centres undefined), “inactive”; for `CCS(=O)(=O)N(C)[C@@H]1c2cc(C#N)ccc2OC(C)(C)[C@H]1O`, “inactive”.
For the compound `Cc1ccc(OC(=O)c2c(C)nn(-c3ccccc3)c2C)cc1`, the Potency result is “inactive”.
For the compound `CC(C)OC(=O)c1ccc(NCc2cc(O)ccc2O)cc1Cl`, the Potency was 8.91 µM (active).
Same read-out and setting: for `CCNc1ncc2ncc(=O)n(CCc3ccccc3)c2n1` the value was “inactive”.
On to `COc1ccc(C(CCN(Cc2ccc(OC)c(OC)c2)C(=O)CCl)c2ccccc2)cc1` (centres undefined), for which the Potency is 31.6 µM (active).
As to `COC(C/C=C/C(=O)[C@@H](C)OCc1ccccc1)OC`, the Potency was 39.8 µM (active).
In the case of `CCCc1[nH]nc2c1C(c1ccc(Br)s1)C(C#N)=C(N)O2` (centres undefined), the Potency was 25.1 µM (active).
As to `Cc1cccc(N2CCC(NCc3c(C(=O)N4CCCCC4)nc4c(C)cccn34)CC2)c1`, the Potency result was “inactive”.
Regarding `CCN(CC(=O)NC1CCS(=O)(=O)C1)S(=O)(=O)c1ccccc1` (centres undefined), the Potency result is “inactive”.
With `CCC(C)(C)NC(=O)CN(C(=O)C(=O)Nc1ccc2c(c1)OCCO2)C(C)(C)CC`, the Potency result was “inactive”.
For the compound `O=C(O)C(O)[C@@](O)(Cc1ccc(O)cc1)C(=O)O` (some centres undefined), the Potency entry is “inactive”.
Turning to `CC(=O)N1CCCc2cc(S(=O)(=O)N3CCC(C(=O)NC4CCCCC4)CC3)ccc21`, the Potency result is “inactive”.
Still for that read-out and setting: for `O=c1ccc2c(-c3ccccc3S(=O)(=O)O)c3ccc(O)c(O)c3oc-2c1O` the value was 7.08 µM (active).
As for `CC(C)(C)OC(=O)N[C@H](C(=O)OC(C)(C)C)c1ccc(Br)cc1`, the Potency result is “inactive”.
On the same count and under the same terms, for `CC(=O)c1c(C)[nH]c(C(=O)OCC(=O)Nc2sc3c(c2C#N)CCCC3)c1C` the value was 17.8 µM (active); for `CCOC(=O)CCP(=O)(O)C(O)(c1ccccc1)c1ccccc1`, “inactive”.
As to `CCC(C)(C)c1ccc(OCC(=O)N(C)C)c(C(C)(C)CC)c1`, the Potency was 31.6 µM (active).
On to `O=C(NCCCc1ccccc1)c1ccc2c(c1)sc1nc(-c3ccc(F)cc3)cn12`, for which the Potency result was “inactive”.
`O=C(CCc1nc(CN2CCN(S(=O)(=O)c3ccc(Br)cc3)CC2)no1)N1CCCCC1`: the Potency result was “inactive”.
On to `COCCn1c(=O)c(-c2cccs2)nc2cnc(N3CCN(C)CC3)nc21`, for which the Potency result was “inactive”.
With `CCOC(=O)C(=O)C1C(=O)Nc2ccccc21` (centres undefined), the Potency entry was “inactive”.
As to `CCOC(=O)CNc1nc2ccccc2n2c(C)nnc12`, the Potency result is “inactive”.
For the compound `Cc1nc2cnc(N3CCNCC3)nc2n(Cc2ccc(F)cc2)c1=O`, the Potency result was “inactive”.
For the compound `CCc1nc2c(OCc3cccc(OC)c3)cccn2c1N(C)C(=O)C(C)C`, the Potency entry is “inactive”.
With `CCNS(=O)(=O)c1ccc(CCC(=O)N2CCN(c3ccc(OC)cc3)CC2)cc1`, the Potency entry is “inactive”.
With `COc1cccc(Cn2c(=O)c(C)nc3cnc(Oc4ccccc4)nc32)c1`, the Potency result is “inactive”.
Regarding `COCCn1c(=O)c(-c2ccccc2)nc2cnc(N3CCOCC3)nc21`, the Potency result was “inactive”.
Consider `CC(C)(CNC(=O)Cc1ccc(Cl)cc1Cl)N1CCOCC1`, for which the Potency result was “inactive”.
On the same count and under the same terms, the value for `COc1ccc(C(=O)Nc2ccc(-n3nncc3-c3ccccc3)cc2)cc1OC` was “inactive”.
`COc1cccc(-c2cc(NCCc3c[nH]c4ccc(OC)cc34)ncn2)c1`: the Potency entry is “inactive”.
In the case of `COc1cccc(CNS(=O)(=O)c2csc(C(N)=O)c2)c1`, the Potency result was “inactive”.
In the case of `CCN(CC(=O)NCCc1ccccc1)S(=O)(=O)c1ccc(C)cc1`, the Potency result was “inactive”.
Consider `COc1ccc(CCNc2ncnc3c2cnn3-c2ccc(C)cc2)cc1`, for which the Potency result is “inactive”.
In the case of `COc1ccc(S(=O)(=O)N2CCCCCC2)cc1C(=O)N(C)Cc1cccc(OC)c1OC`, the Potency result is “inactive”.
Still for that read-out and setting: the value for `O=C(Nc1ccccc1Cl)N1CCC(CN2CCCCC2)CC1` was “inactive”; that for `c1ccc2c(c1)C(=NC1CCCCC1)NC2=NC1CCCCC1` was 15.8 µM (active).
For `O=C(Nc1ccccc1Cl)N1CCC(CN2CCCC2)CC1`, the Potency result is “inactive”.
Take `Cc1c(O)cc(O)c2c(=O)c(-c3ccc(O)cc3)coc12`: the Potency entry was “inactive”.
Same read-out and setting: the value for `O=S(=O)(NCCc1nnc2ccc(SCc3ccc(Cl)cc3Cl)nn12)c1ccccc1` was “inactive”; that for `CSCCC(NS(=O)(=O)c1ccc(C)cc1)C(=O)NCCc1c[nH]c2ccccc12` (centres undefined) was “inactive”; that for `Cc1csc(OCC(=O)Nc2ccc(C)c(C)c2)n1` was “inactive”.
For `C=CCOc1ccc(/C=C/C(=O)OC(C)C(=O)Nc2ccc(NC(C)=O)cc2)cc1` (centres undefined), the Potency result is “inactive”.
In the case of `O=C(NCCN1CCOCC1)c1cnn(-c2nccc(-c3cccs3)n2)c1C1CC1`, the Potency entry was “inactive”.
For the compound `COc1cc2c(cc1OC)C(Nc1ccc(S(N)(=O)=O)cc1)=NC(C)(C)C2`, the Potency entry was “inactive”.
On to `Cc1cccc2nc(-c3ccc(Cl)s3)c(Nc3ccc4c(c3)OCCO4)n12`, for which the Potency result was “inactive”.
For `Cc1cnc(C)c(-c2cc(F)c3c(c2)CC(CNC(=O)c2cccc(Cn4cccn4)c2)O3)n1` (centres undefined), the Potency result is “inactive”.
As to `O=C(Nc1cc(-c2nc3ccccc3o2)ccc1Cl)c1cc([N+](=O)[O-])ccc1N1CCOCC1`, the Potency result was “inactive”.
As for `Cc1ccc(Cl)cc1NC(=O)CSc1nc2ccccc2nc1Cc1ccccc1`, the Potency result was “inactive”.
Turning to `CCCc1nc(SCC(=O)Nc2ccccc2OC)c2c(=O)n(C)c(=O)n(C)c2n1`, the Potency is 25.1 µM (active).
Same read-out and setting: for `COC(=O)C(c1ccccc1)N1CCCCCC1` (centres undefined) the value was “inactive”.
The same measure, in the same setting: for `CCN1C[C@]2(COC)C(O)C[C@H](OC)[C@@]34C5C[C@]6(O)C(OC)C(O)[C@](OC(C)=O)(C5C6OC(=O)c5ccccc5)C(C(OC)C23)C14` (some centres undefined) the value was “inactive”.
The same measure, in the same setting: the value for `CCC(CC)C(=O)N1CCc2cc(OC)c(OC)cc2C1COc1ccc(F)cc1` (centres undefined) was “inactive”; that for `COCc1[nH]nc2c1C(C1C=CCCC1)C(C#N)=C(N)O2` (centres undefined) was 31.6 µM (active).
For the compound `CC(=O)Nc1cc(C(=O)N2CCc3c(Cl)cccc3C2)cc2ncn(CCc3ccccn3)c12`, the Potency entry was “inactive”.
As to `C=CCn1c(SCc2ccccc2)nc2c1c(=O)[nH]c(=O)n2C`, the Potency entry is “inactive”.
Consider `CC(C)=CCN1CCC2(CCc3ccccc32)CC1`, for which the Potency result was “inactive”.
Regarding `O=C(CSCc1cnn(-c2ccccc2)c1-n1cccc1)NCc1ccc(Cl)cc1`, the Potency result was “inactive”.
Take `CCNc1nc2[nH]c(=O)c3c(c2s1)OC(N)=C(C#N)C3c1cccs1` (centres undefined): the Potency result was “inactive”.
In the case of `CC(C)CC(NS(=O)(=O)c1ccc2c(c1)oc(=O)n2C)C(=O)NCc1ccccc1Cl` (centres undefined), the Potency entry is “inactive”.
For `CN1CCCCCC1C(=O)NCCN1Cc2ccccc2OC(c2ccsc2)C1` (centres undefined), the Potency entry is “inactive”.
For `CC(C)(C)n1ncc2c(=O)n(Cc3ccc(Cl)cc3)cnc21`, the Potency is 25.1 µM (active).
For `COc1ccc(Nc2ncnc3ccc(Br)cc23)c(OC)c1`, the Potency was 3.98 µM (active).
Consider `COc1ccc(CCNC(=O)c2ccc3c(c2)sc2nc(-c4ccc(C)cc4)cn23)cc1OC`, for which the Potency result is “inactive”.
As for `CC(=O)c1ccc(NC(=O)CSc2nnc(NC(=O)Nc3ccccc3)s2)cc1`, the Potency entry is “inactive”.

Source of the values: PubChem BioAssay AID1159524 (National Center for Advancing Translational Sciences (NCATS), 2015).
